The values that follow come from PubChem BioAssay (NCI).

This is part of a sample that, as a whole, favours compounds with a hit. Of some 83,000 tested, about 20% had one in any assay.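 96-well plates, one dose, 48 hours. Percent growth reported; active if below 10.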 Values without a mark were called inactive. Activity calls are given as the source filed them.

Among the test systems are SK-MEL-2 melanoma; EKVX NSCLC; SN12C renal; UO-31 renal; TK-10 renal; ACHN renal; CAKI-1 renal; A498 renal; CCRF-CEM leukemia; MOLT-4 leukemia; RPMI-8226 leukemia; OVCAR-8 ovarian; OVCAR-5 ovarian; OVCAR-4 ovarian; SK-OV-3 ovarian; IGROV1 ovarian; OVCAR-3 ovarian; HS 578T breast; NCI/ADR-RES ovarian.
What all share (experiment): NCI-60 one-dose screen, 48 h (100 = growth as untreated, 0 = no growth, -100 = all killed)
Details in all cases: 10 µM unless noted

In the case of `CCOc1cc(N)ccc1C(=O)NCCCN(CC)CC`, the growth in the assay with SK-MEL-2 melanoma was 102%; in the assay with EKVX NSCLC it was 106%; with SN12C renal it was 98.5%; with UO-31 renal, 75.8%; in the assay on TK-10 renal, 108%; in the assay with ACHN renal it was 94.6%. For the same compound, the growth with CAKI-1 renal was 95.2%; in the assay with A498 renal, 66.5%; with CCRF-CEM leukemia it was -13.6% (active); in the assay on MOLT-4 leukemia it was 26.3%; in the assay on RPMI-8226 leukemia, 95.9%; in the assay on OVCAR-8 ovarian, 118%. The growth with OVCAR-5 ovarian was 93.9%; in the assay with OVCAR-4 ovarian it was 109%; in the assay on SK-OV-3 ovarian, 110%; with IGROV1 ovarian, 96.5%; in the assay with OVCAR-3 ovarian, 105%; with HS 578T breast it was 99.1%. Besides, the growth in the assay with NCI/ADR-RES ovarian is 94.2%.

Take `C[C@@H](C[C@H](CCOCc1cccnc1)c1ccccc1)c1cc2ccccc2o1`: the growth was 89.7% with SK-MEL-2 melanoma; 94.2% with EKVX NSCLC; 95.1% in the assay on SN12C renal; 75.9% in the assay on UO-31 renal; 95.3% in the assay with TK-10 renal; 93.1% in the assay on ACHN renal. Besides, the growth is 77.6% in the assay on CAKI-1 renal; 101% in the assay with A498 renal; 94.1% in the assay with CCRF-CEM leukemia; 84.1% in the assay with MOLT-4 leukemia; 75% in the assay on RPMI-8226 leukemia; 88.6% in the assay with OVCAR-8 ovarian. Besides, the growth is 87.8% in the assay on OVCAR-5 ovarian; 81.6% in the assay on OVCAR-4 ovarian; 84.7% in the assay on SK-OV-3 ovarian; 83.8% in the assay with IGROV1 ovarian; 94% in the assay with OVCAR-3 ovarian; 97.9% in the assay on NCI/ADR-RES ovarian.

On to `O=S(=O)(NCCNc1cc(-c2c(-c3cccc(O)c3)nc3sccn23)ccn1)c1ccc(Br)cc1`, for which the growth was 79.5% in the assay with SK-MEL-2 melanoma; 56.8% in the assay with EKVX NSCLC; 45.3% with SN12C renal; -1.33% (active) with UO-31 renal; 83.2% in the assay on TK-10 renal; 56.7% with ACHN renal. The growth is 39% with CAKI-1 renal; 51.1% in the assay on A498 renal; 39.9% in the assay on CCRF-CEM leukemia; 32.9% in the assay with MOLT-4 leukemia; 38.1% in the assay on RPMI-8226 leukemia; 47.5% in the assay with OVCAR-8 ovarian. Also, the growth was 109% in the assay with OVCAR-5 ovarian; 43.1% with OVCAR-4 ovarian; 73.7% in the assay with SK-OV-3 ovarian; 47.4% with IGROV1 ovarian; 60.3% in the assay on OVCAR-3 ovarian; 59.1% with HS 578T breast. In addition, the growth in the assay with NCI/ADR-RES ovarian is 80.4%.

Turning to `CS(=O)(=O)c1ccc(-c2[nH]c3ccc(F)cc3c2/C=N/O)cc1`, the growth in the assay on SK-MEL-2 melanoma was 94.9%; in the assay with EKVX NSCLC, 98.4%; in the assay with SN12C renal, 99.1%; in the assay with UO-31 renal it was 82.5%; with TK-10 renal, 99.4%; in the assay with ACHN renal, 97%. The growth in the assay on CAKI-1 renal is 81.4%; in the assay on A498 renal, 99.2%; with CCRF-CEM leukemia it was 92.9%; in the assay with MOLT-4 leukemia, 92.9%; with RPMI-8226 leukemia it was 90.4%; in the assay with OVCAR-8 ovarian, 90.3%. The growth in the assay with OVCAR-5 ovarian is 91.4%; in the assay with OVCAR-4 ovarian, 97.1%; in the assay on SK-OV-3 ovarian, 69.8%; with IGROV1 ovarian it was 89.9%; in the assay with OVCAR-3 ovarian, 99.8%; in the assay on HS 578T breast, 92.2%. In the assay on NCI/ADR-RES ovarian, the growth is 107%.

With `CCCCN(CCCC)CCCn1c(=O)c2sc3ncccc3c2n2nnc(-c3ccccc3)c12`, the growth in the assay on SK-MEL-2 melanoma is 107%; in the assay with EKVX NSCLC, -3.24% (active); in the assay on SN12C renal, 99.3%; in the assay on UO-31 renal it was 48.1%; in the assay on TK-10 renal it was 118%; in the assay on ACHN renal, 97%. For the same compound, the growth in the assay on CAKI-1 renal is -87.9% (active); in the assay with A498 renal, 117%; in the assay with CCRF-CEM leukemia it was 90.8%; in the assay on MOLT-4 leukemia, 94.5%; in the assay on RPMI-8226 leukemia, 96.4%; in the assay with OVCAR-8 ovarian it was 96.4%. The growth in the assay with OVCAR-5 ovarian was 97.1%; in the assay with OVCAR-4 ovarian, 103%; in the assay on IGROV1 ovarian, 80.5%; in the assay on OVCAR-3 ovarian it was 120%; in the assay with HS 578T breast it was 110%; with NCI/ADR-RES ovarian it was 108%.

Take `O=C1C(Cl)C(c2ccccc2Cl)N1n1cnnc1` (centres undefined): the growth was 102% with SK-MEL-2 melanoma; 99.8% in the assay on EKVX NSCLC; 100% in the assay on SN12C renal; 83.3% with UO-31 renal; 102% in the assay with TK-10 renal; 96.8% with ACHN renal. In addition, the growth was 85.6% in the assay on CAKI-1 renal; 93.9% with A498 renal; 98.6% in the assay on CCRF-CEM leukemia; 101% in the assay on MOLT-4 leukemia; 102% with RPMI-8226 leukemia; 96.2% with OVCAR-8 ovarian. The growth with OVCAR-5 ovarian was 91.4%; in the assay on OVCAR-4 ovarian, 97.5%; with SK-OV-3 ovarian it was 77.3%; with IGROV1 ovarian, 91.5%; in the assay on OVCAR-3 ovarian, 102%; in the assay with HS 578T breast, 87.6%. Moreover, the growth in the assay with NCI/ADR-RES ovarian is 106%.

For `Cc1nc(Nc2cccc(NC(=O)Nc3ccc(Cl)cc3)c2)c2ccccc2n1`, the growth was 107% in the assay with SK-MEL-2 melanoma; 87.2% with EKVX NSCLC; 92.9% in the assay with SN12C renal; 88.2% in the assay with UO-31 renal; 104% in the assay on TK-10 renal; 105% with ACHN renal. For the same compound, the growth with CAKI-1 renal is 80.4%; in the assay on A498 renal it was 81.8%; in the assay on CCRF-CEM leukemia it was 82.9%; with MOLT-4 leukemia, 76.7%; in the assay on RPMI-8226 leukemia, 66.8%; in the assay with OVCAR-8 ovarian, 93.9%. Also, the growth in the assay with OVCAR-5 ovarian is 106%; in the assay on OVCAR-4 ovarian, 47.8%; in the assay on SK-OV-3 ovarian, 97.8%; with IGROV1 ovarian, 102%; in the assay with OVCAR-3 ovarian, 90.7%; with HS 578T breast it was 104%. For the same compound, the growth in the assay with NCI/ADR-RES ovarian was 87.4%.

For `CNC(=O)c1c(NC(=O)c2ccc(C(C)(C)C)cc2)sc2c1CCC(=O)C2`, the growth is -2.66% (active) in the assay on SK-MEL-2 melanoma; 14.6% in the assay with EKVX NSCLC; 7.81% (active) in the assay on SN12C renal; -95.5% (active) with UO-31 renal; 40% with TK-10 renal; -45.9% (active) with ACHN renal. The growth in the assay with CAKI-1 renal is -14.3% (active); with A498 renal it was 12.6%; with CCRF-CEM leukemia, 1.79% (active); in the assay with MOLT-4 leukemia, 2.3% (active); with RPMI-8226 leukemia, -20.6% (active); with OVCAR-8 ovarian, 15.7%. Moreover, the growth in the assay on OVCAR-5 ovarian is 9.12% (active); in the assay on OVCAR-4 ovarian, -66.4% (active); in the assay with SK-OV-3 ovarian, 0.618% (active); with IGROV1 ovarian, 4.71% (active); in the assay on OVCAR-3 ovarian it was -21.4% (active); in the assay on NCI/ADR-RES ovarian it was 8.75% (active).
